# Bioassay records as filed in PubChem.
# HepG2 viability = counter-screen for TGF-b inhibitors: cytotoxicity in HepG2 cells. HepG2 CAGA-GFP viability, ATP luminescence, 18 h. 410,000 tested, 0.76% active. Potency, µM (series often up to 46.1 µM), most hits filed as cytotoxic
#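 HepG2 CAGA-GFP cells (1000/well, DMEM with 1% FBS) received compound, then TGF-beta at 500 pg/mL final, and were incubated 18 hours at 37 degrees C. Viability was read by CellTiter-Glo luminescence. Media-only wells were set as complete cell-killing and DMSO as no toxicity.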
# TGFb inhibitor = TGF-b pathway inhibition; HepG2 CAGA-GFP TGF-b/SMAD3 reporter, GFP fluorescence, 18 h; TGF-beta stimulated, 500 pg/mL final; Potency, µM (highest dose often 46.1 µM), actives largely listed as inhibitors; 410,000 tested, 1.2% active; AID 588855; further: nearly all actives have a fitted effect of over 65% in size
#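 Cell-based qHTS in HEPG2 carrying a CAGA-GFP Smad reporter; compounds added before 500 pg/mL final TGF-beta, 18 h incubation at 37 degrees C, GFP fluorescence quantified per cell by imaging cytometry.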
# S2 tox = viability counter-screen for ATXN expression inhibitors; 400,000 tested, 0.49% active; Potency, µM (series often up to 56.7 µM), hits mostly cytotoxic; S2 cells (HEK-293 line with an ATXN2-luciferase reporter) viability, CellTiter-Fluor protease fluorescence, 24 h; further: nearly all actives have a fitted effect of over 40% in size
# 12-LOX inh = inhibitors of human 12S-lipoxygenase ALOX12; purified 12hLO, xylenol orange hydroperoxide absorbance; Potency, µM (titrated, usually from 108 µM), usual class: inhibitors; 580,000 tested, 1.1% active; AID 1671190
# Target sequence (P18054 whole entry, looked up): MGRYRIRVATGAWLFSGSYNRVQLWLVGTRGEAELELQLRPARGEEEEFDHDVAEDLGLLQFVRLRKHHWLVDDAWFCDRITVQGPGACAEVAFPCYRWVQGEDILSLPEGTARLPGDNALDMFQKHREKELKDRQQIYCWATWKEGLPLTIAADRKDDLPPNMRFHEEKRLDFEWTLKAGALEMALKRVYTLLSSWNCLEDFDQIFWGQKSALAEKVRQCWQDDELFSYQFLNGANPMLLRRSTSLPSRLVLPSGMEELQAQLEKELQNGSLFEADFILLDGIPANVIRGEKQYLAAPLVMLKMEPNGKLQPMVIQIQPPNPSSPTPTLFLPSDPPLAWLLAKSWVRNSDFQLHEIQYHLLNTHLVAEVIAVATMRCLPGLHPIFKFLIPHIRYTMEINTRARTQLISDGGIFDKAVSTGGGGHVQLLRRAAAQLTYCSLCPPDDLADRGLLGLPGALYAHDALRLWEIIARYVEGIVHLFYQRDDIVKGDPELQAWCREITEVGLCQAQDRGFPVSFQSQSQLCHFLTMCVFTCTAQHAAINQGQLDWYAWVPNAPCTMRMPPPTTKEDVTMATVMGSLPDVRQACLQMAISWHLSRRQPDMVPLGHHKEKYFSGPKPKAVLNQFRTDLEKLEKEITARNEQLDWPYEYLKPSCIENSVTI
#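 Purified human 12hLO (150 nM final) in 25 mM Hepes, 0.01% Triton X-100, pH 7.0 was preincubated 15 min at room temperature with compound. Then 40 uM arachidonic acid was added, 30 min. Hydroperoxide was read by Fe-XO absorbance ratio 573/405 nm.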
# ATXN2 expr inh = inhibitors of ATXN2 expression; HEK-293 ATXN2-luciferase reporter, luminescence, 24 h; Potency, µM (highest dose often 57 µM), actives largely listed as inhibitors; 360,000 tested, 0.72% active; AID 1745845; further: nearly all actives have a fitted effect of over 55% in size
#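 qHTS (up to 57 uM final) was run with 24 h compound exposure of reporter cells at 37 °C. Each well was multiplexed: SteadyGlo luminescence measured ATXN2-luciferase expression after a fluorogenic Gly-Phe-AFC viability readout (25 uM final).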
# Numbers stand for hits; 0 = inactive; ? = inconclusive; - = no result given; ! = not confirmed by another sample; [ ] = dose if it differs, or a comment. Hits are enriched below; roughly 2.7% of the tested compounds scored in any of these assays. The call rests on the fitted dose curve; in most records, active means well fitted curve in the direction sought with a large enough effect; inconclusive means small, poorly fitted or top-dose-only effect, or another doubt; inactive means no such curve, though single readings can be large; an effect the other way counts as inactive or inconclusive.
SMILES,HepG2 viability,TGFb inhibitor,S2 tox,12-LOX inh,ATXN2 expr inh
C[n+]1cc(C(=O)N2CCCCC2)ccc1/C=C/c1c[nH]c2ccccc12,0,0,?,20µM,0
CC(=O)Nc1cc(-c2ccccc2)cn2c(-c3ccc(F)c(Cl)c3)cnc12,0,0,0,?,0
O=C(CCc1ncc(-c2ccc(F)cc2)o1)N1CCSCC1,-,-,-,0,-
COc1cccc(C2=Cc3ccc(F)cc3C(CC(C)=O)N2c2ccc(C#CC3(O)CCCCC3)cc2)c1 (stereo not given),-,-,?,16µM,0
COc1cccc(-c2n[nH]c(=S)n2Cc2ccco2)c1,0,0,0,18µM,0
COc1ccc(C(=O)Oc2cccc(/C=N/NC(N)=S)c2)cc1,0,0,0,39.8µM,-
O=C(O)C(c1c[nH]c2ccc(Br)cc12)N1CCN(CCOc2ccc(Cl)cc2)CC1 (stereo not given),-,-,-,0,-
CN1CCN(c2ccc(Cl)cc2NC(=O)c2cc(=O)[nH]c3ccccc23)CC1,0,0,0,0,0
COc1cccc(Nc2nc(-c3ccc(CNC(C)=O)s3)cs2)c1,-,-,-,16µM,-
NC(N)=NN=Cc1ccnc2ccccc12,0,0,0,?,0
O=C(Nc1cccc(-c2nc3ccccc3o2)c1)c1ccc(Br)o1,-,-,-,0,-
CCCCOP(=O)(OCCCC)C1(NS(=O)(=O)c2ccccc2)C=CC(=O)c2ccccc21 (stereo not given),0,?,0,16µM,0
COc1cccc(C(=O)Nc2cc(C)on2)c1,0,0,0,0,-
COc1cc(C)ccc1OC(=O)C(C)Oc1ccc(Br)cc1 (stereo not given),-,-,-,0,-
CC(C)(C=O)C1=CC(=O)c2ccccc2C1=O,0,?,-,40µM,16µM
CCc1c(C)sc(NC(=O)C2CCCCC2)c1C#N,-,-,-,8.9µM,-
NC(=O)c1c(NC(NC(=O)c2ccco2)C(=O)c2ccc(Cl)cc2)sc2c1CCCC2 (stereo not given),0,16µM,0,?,0
COc1cccc(CCC(=O)N2CCC3(CC2)CCC(O)(CN(C)C)CC3)c1,-,-,-,0,-
CN=C(NC)NCc1ccc(C(=O)OC)cc1,-,-,-,25µM,-
CCCn1c(=O)[nH]c(=O)c2c1nc(-c1cccc(C)c1)n2CCN1CCOCC1,-,-,-,0,-
C=CCOc1ccc(C(c2c(C(=O)O)[nH]c3ccccc23)c2c(C(=O)O)[nH]c3ccccc23)cc1,0,?,0,28µM,0
COc1ccccc1-c1nccc(NCc2cccs2)n1,-,-,-,13µM,-
Cc1[nH]c2ccccc2c1/C=N/NC(=S)NCc1ccccc1,0,13µM,?,35µM,-
CCN1CCN(C(C)CNC(=O)NCc2csc(C)n2)CC1 (stereo not given),-,-,-,0,-
CS(=O)(=O)c1ccc(C(=O)OCC(=O)N2CCOCC2)cc1[N+](=O)[O-],8.9µM,7.1µM,?,0,?
SMILES,HepG2 viability,TGFb inhibitor,S2 tox,12-LOX inh,ATXN2 expr inh
O=C(CCc1ncc(-c2ccccc2)o1)NCc1ccc(C(=O)N2CCCC2)cc1,-,-,-,0,-
COc1ccc2nc(NC(=O)CN3C(=O)NC4(CCCC4)C3=O)sc2c1,0,0,?,0,0
CCOc1ccc(NC(=O)CCc2c(C)nc3c4c(C)cc(C)nc4nn3c2C)cc1,0,0,0,0,0
CN1CCN(C(=O)Cn2ccc3c(Br)cccc32)CC1,-,-,-,0,-
CCc1ccc2c(c1)-c1ccccc1S(=O)(=O)N2CC(=O)NCc1ccncc1,-,-,-,0,-
c1ccc(-c2ccc(OCCCn3cncn3)cc2)cc1,0,0,0,1.4µM,0
COc1ccc(CNC(=O)c2ccc3noc(-c4ccccc4)c3c2)cc1OC,-,-,-,0,-
CC(=O)Nc1sc(C)c(C)c1C#N,-,-,-,0,-
O=C(NCCOc1ccccc1)c1ccc2c(c1)OCO2,0,0,0,0,4.5µM
Cc1nc(-c2cccc(S(=O)(=O)N3CCC(C(=O)NCc4ccc5c(c4)OCO5)CC3)c2)no1,-,-,-,0,-
O=C1CCN(S(=O)(=O)c2ccccc2)CCCC(C(=O)NCCc2cccnc2)CCN1 (stereo not given),-,-,-,0,-
COc1ccc(CN2CCCCCC2)cc1OC,0,0,0,2µM,0
CC1CCN(C(C)C(=O)Nc2cccc(C#N)c2)CC1 (stereo not given),-,-,-,0,-
CCCc1cc(=O)[nH]c(SCC(=O)NCCCC(=O)OCC)n1,0.45µM,0,0,0,0
Cc1ccc(Nc2c([N+](=O)[O-])ccc3nonc23)c(C)c1,0,0,0,0,0
O=C1Nc2c(Cl)cc(Cl)cc2C12Nc1ccccc1S2 (stereo not given),-,-,-,35µM,-
O=C(Nc1ccc(Br)cc1Cl)c1cnccn1,0,0,0,31.6µM,0
N#C/C(=C(/O)c1ccc(-c2cccc([N+](=O)[O-])c2)o1)c1nc2ccccc2s1,0,13µM,0,0,0
Cc1ccc2c(=O)c3cccc(CC(=O)O)c3oc2c1C,-,-,-,0,24µM
Cn1ccc2c(N(Cc3ccccc3)Cc3ccccc3)cc3c(c21)C1CCC3O1 (stereo not given),0,10µM,0,11µM,0
COc1ccccc1CC(=O)NC(C)C1CC2CCC1C2 (stereo not given),-,-,-,0,-
Cn1nnnc1SCCCNCc1cccc(OCc2ccccc2Cl)c1,0,10µM,?,0,?
CC1=CC(=O)c2ccccc2C1=O,16µM!,?,0,?,24µM!
CC(=O)N(C)C1(c2ccccc2)CCN(CCC[C@]2(c3ccc(Cl)c(Cl)c3)CCCN(C(=O)c3ccccc3)C2)CC1,-,-,-,0,22µM
Cc1ccc(N=C2SC(C(=O)Nc3ccc(OC(F)(F)F)cc3)C(N)=C2C(=O)Nc2c(C)cc(C)cc2C)cc1 (stereo not given),11µM,7.1µM,-,?,?
SMILES,HepG2 viability,TGFb inhibitor,S2 tox,12-LOX inh,ATXN2 expr inh
COc1ccccc1-c1noc2nc(Nc3cccc(Cl)c3)ccc12,-,-,-,28µM,-
COc1ccc(CNC(=O)Cn2nc(-c3ccc(OC)c(OC)c3)ccc2=O)cc1OC,-,-,-,0,-
O=C(Nc1ccc(Br)cc1)c1cccc(S(=O)(=O)Nc2ccccn2)c1,0,0,0,0,0
COc1ccc(CCC(=O)N2CCC3(CC2)NC(=O)N(c2cccc(Cl)c2)N3)cc1,-,-,-,2µM,-
Cc1cc(C)c2c(=O)n(CC(=O)Nc3cccc(F)c3)sc2n1,0,?,0,?,0
c1ccc(Cn2ncc3c2CCCC3NCc2ccccn2)cc1 (stereo not given),-,-,-,0,-
Cc1ccc(/C(O)=C/C(=O)C(=O)NNC(=O)C(O)(c2ccccc2)c2ccccc2)cc1,0,?,0,?,0
O=C(N/C(=C/C=C/c1ccccc1)C(=O)N1CCCCC1)c1ccc([N+](=O)[O-])cc1,0,?,1.5µM,0,0
Oc1ccc(C23CC4CC(CC(C4)C2)C3)cc1O,0,0,-,?,-
C=CCc1ccccc1OCC(O)CN1CCN(CCN2C(=O)c3cccc4cccc(c34)C2=O)CC1 (stereo not given),0,14µM,?,?,28µM
